Compound activity as filed in PubChem.
CRFR2-BP ag: agonists of CRF-BP/CRF-R2 complex, primary screen, cell-based, HEK293, calcium dye fluorescence, uHTS. calcium dye fluorescence (FLIPR); percent of saturating CRF peptide response. activation, % at 13.2 µM. hit rate 0.46% among 350,000;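 active means activation of at least 50%, plus an integration ratio under a set limit after plate pattern correction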
MEKK2mut PB1 HTS: MEK5 binding signal on mutant MEKK2 PB1, primary screen, biochemical, multiplex bead flow cytometry, Alexa488-MEK5. hit rate 0.35% among 290,000. percent response, % at 10 µM. Alexa488-MEK5 binding to MEKK2 mutant; in the data active means percent response above about 24%, passing the limit was not always enough
CRFBP-R2 block: antagonists of CRF-BP/CRF-R2 complex, primary screen, cell-based, HEK293, calcium dye fluorescence, uHTS; CRF-induced calcium fluorescence; inhibition, % at 11.8 µM; hit rate 0.59% among 350,000; AID 588475, 2011;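 active means inhibition of the ligand-induced calcium signal above about 50% at the single tested concentration, limit read from the data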
MEKK2wt PB1 HTS: modulators of MEK5 binding to wildtype MEKK2, primary screen, biochemical, multiplex bead flow cytometry, Alexa488-MEK5 | AID 1531, 2009 | hit rate 1.1% among 290,000 | Alexa488-MEK5 binding to MEKK2 WT; actives lie on both sides | Mitogen-activated protein kinase kinase kinase 2 (Homo sapiens), Q9Y2U5 | binding response (% of control), % at 10 µM; in the data active means binding response below about 67% or above about 130%
MEKK3 PB1 HTS: modulators of MEKK3-MEK5 PB1 binding, primary screen, biochemical, wildtype MEKK3, multiplex bead flow cytometry, Alexa488-MEK5. hit rate 1.4% among 290,000. binding response (% of control), % at 10 µM. Mitogen-activated protein kinase kinase kinase 3 (Homo sapiens), Q99759. bead-based flow cytometry, Alexa488-MEK5 binding to MEKK3; actives lie on both sides; 0 = blocked by unlabeled MEK5, 100 = vehicle;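 active means binding response more than 3 SD above or below the average of its plate-row segment, actives on both sides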;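 further: Alexa488 bead fluorescence after subtracting the streptavidin-only scavenger bead signal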
Target sequence (Q99759 whole entry, looked up): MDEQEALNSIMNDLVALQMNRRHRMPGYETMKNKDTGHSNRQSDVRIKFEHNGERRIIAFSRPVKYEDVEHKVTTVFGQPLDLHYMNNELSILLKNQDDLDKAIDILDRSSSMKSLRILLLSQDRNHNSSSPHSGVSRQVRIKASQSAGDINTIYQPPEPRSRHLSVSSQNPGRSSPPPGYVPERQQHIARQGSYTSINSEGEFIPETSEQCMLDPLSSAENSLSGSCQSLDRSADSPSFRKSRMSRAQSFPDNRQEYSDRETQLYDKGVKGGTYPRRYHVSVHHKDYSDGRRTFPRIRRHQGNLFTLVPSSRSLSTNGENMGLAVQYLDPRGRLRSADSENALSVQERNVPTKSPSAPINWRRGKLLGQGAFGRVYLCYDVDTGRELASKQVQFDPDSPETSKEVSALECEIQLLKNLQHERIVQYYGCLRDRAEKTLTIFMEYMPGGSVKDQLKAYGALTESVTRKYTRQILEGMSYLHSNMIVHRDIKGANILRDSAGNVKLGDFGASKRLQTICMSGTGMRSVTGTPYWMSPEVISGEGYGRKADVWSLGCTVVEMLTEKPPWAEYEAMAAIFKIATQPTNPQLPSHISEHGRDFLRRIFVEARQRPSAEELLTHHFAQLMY
ABCB6 inh 2: ABCB6 transporter inhibitors, primary screen, K562-ABCB6 cells, flow cytometry, MLPCN library; ATP-binding cassette sub-family B member 6 (Homo sapiens), Q9NP58; K562-ABCB6 porphyrin accumulation, 1 h; active compounds read low; fluorescence ratio to DMSO, % at 10 µM; hit rate 0.19% among 360,000;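 active means fluorescence ratio to DMSO below 75%, the collection mean minus 3 SD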;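 further: signal is porphyrin accumulated inside mitochondria; lower ratio means ABCB6 inhibition with less porphyrin fluorescence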
Hits are given with their value; n = inactive; x = no result given; [ ] = another dose, or the depositor's remark. A selection: hits, their analogues and other compounds. The true share with any hit is near 2.9%.

SMILES	CRFR2-BP ag	MEKK2mut PB1 HTS	CRFBP-R2 block	MEKK2wt PB1 HTS	MEKK3 PB1 HTS	ABCB6 inh 2
O=C1c2ccccc2S(=O)(=O)N1CC(O)COc1ccc(Br)cc1 (stereo not drawn)	n	n	n	n	n	73
O=C(CN1C(=O)NC2(CCOc3ccccc32)C1=O)NCCc1ccc(F)cc1 (stereo not drawn)	n	x	n	x	x	n
O=C(NCC(c1ccco1)N1CCCC1)c1cc2ccccc2s1 (stereo not drawn)	n	x	n	x	x	n
Cc1nn(Cc2ccccc2)c(Cl)c1/C=C/C(=O)OC(C)C(=O)N1CCCC1 (stereo not drawn)	n	n	n	n	n	n
CCN1C(=O)/C(=C/c2ccc(N3CCCC3)cc2)NC1=S	257.9	n	n	n	n	n
CCOC(=O)/C(=C\C=C1/Sc2cc(OCC)c(OCC)cc2N1CC)C(C)=O	322	n	n	n	n	n
COc1ccc(N2CCN(CCC(O)c3ccc4ccccc4c3)CC2)cc1 (stereo not drawn)	n	n	n	n	n	n
O=C(c1ccco1)N1CCN(Cc2cc(=O)c(OCc3ccccc3Cl)co2)CC1	n	x	n	x	x	n
Cc1nc(N)nc(N)c1-c1ccc([N+](=O)[O-])cc1	n	x	n	x	x	n
c1ccc2c(c1)ccc1ccccc12	n	x	n	x	x	n
Nc1nc(=O)c2ccccc2s1	n	x	n	x	x	n
COc1cc(/C=C(\C#N)C(=O)NCCc2ccccc2)cc(OC)c1O	67	n	n	n	n	n
Cc1ccc(C(=O)CC(=O)c2cc(Cl)ccc2O)cc1	67.7	n	n	n	n	n
COc1cccc(NC(=O)CN(C)C(=O)CC(NC(=O)c2ccccc2Cl)c2ccccc2)c1 (stereo not drawn)	n	x	n	x	x	n
Cc1cc(C)c2c(N)c(C(=O)Nc3nccs3)sc2n1	n	n	n	n	n	n
O=C(NCC1COc2ccccc2O1)c1cccc(S(=O)(=O)NCc2ccccc2)c1 (stereo not drawn)	n	x	n	x	x	n
O=C(CN1CCC(NC(=O)C2CCCCC2)CC1)Nc1ccccc1	n	x	n	x	x	n
CCc1ccccc1N=Cc1c(C)c(C#N)c2[nH]c3ccccc3n2c1=O	165	x	n	x	x	n
COc1cccc(CNn2c(-c3cccc(C)c3)nc3ccccc3c2=O)c1	n	n	n	n	n	n
CSC1=NSC2=NC(=O)/C(=C/c3coc4ccccc4c3=O)C(=N)N12	313.1	n	n	n	n	n
NC(=O)c1ccsc1NC(=O)COC(=O)c1cccnc1Cl	n	x	n	x	x	n
CCCCOc1ccc(OC(=O)Nc2cc(Cl)ccc2OC)cc1	n	n	81	n	n	n
CCOc1ccc(/C=C2\SC(=S)N(C(C(=O)O)c3ccccc3)C2=O)cc1OC (stereo not drawn)	n	n	n	n	n	n
COc1cccc(OCc2cc(C(=O)N3CCN(c4ccccc4OC)CC3)no2)c1	n	n	n	n	n	n
C=Cn1cc[n+](CC(=O)c2ccc(Cl)cc2)c1	n	n	117	n	n	n
Nn1cnc2scc(-c3ccco3)c2c1=O	n	n	n	n	n	n
O=C(/C=C/c1ccccc1)NNC(=O)C1CC1	n	n	n	n	n	65
Cc1cc(C(=O)OCC(=O)Nc2cccc(S(N)(=O)=O)c2)c(C)o1	n	x	n	x	x	n
CC(=O)N(C)c1ccc(C=C2C=Cc3ccccc32)cc1	n	x	n	x	x	n
